# From PubChem BioAssay AID1159580 (chemical genetic matrix, 2015)
# Among all 5,500 compounds or so, about 2,000 (36%) were called active. Not shown: some 18% with an inconclusive outcome. Some of the results follow. Values without a mark were called inactive. Rule as the data show it: active = normalized growth mostly below about 0.91 (no sharp cut-off); inconclusive = no clear call, values can overlap the other calls; inactive = mostly above about 0.92.
# Experiment: chemical genetic growth profiling, strain panel (AID 1159580);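 also: tested at 20 µM; growth read once vehicle control cultures reached saturation at 30 °C; 1 = growth at the plate median or of vehicle wells; lower values mean less growth of the strain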
# Conditions: growth OD
structure (smiles),measurement,setting,value
COc1ccccc1-c1cc(=O)c2c(OC)cccc2o1,normalized growth,"S. cerevisiae deletion strains, locus YBR021W, strain FUR4, active compounds read low",0.99
same,normalized growth,"S. cerevisiae deletion strains, locus YBR229C, strain ROT2, active compounds read low",0.973
same,normalized growth,"S. cerevisiae deletion strains, locus YCL029C, strain bik1, active compounds read low",1
same,normalized growth,"S. cerevisiae deletion strains, locus YDL035C, strain GPR1, active compounds read low",0.953
same,normalized growth,"S. cerevisiae deletion strains, locus YDL074C, strain BRE1, active compounds read low",0.923
same,normalized growth,"S. cerevisiae deletion strains, locus YDL101C, strain DUN1, active compounds read low",0.966
same,normalized growth,"S. cerevisiae deletion strains, locus YDL185W, strain tfp1, active compounds read low",0.987
same,normalized growth,"S. cerevisiae deletion strains, locus YDL192W, strain arf1, active compounds read low",0.892 (active)
same,normalized growth,"S. cerevisiae deletion strains, locus YDR101C, strain arx1, active compounds read low",0.987
same,normalized growth,"S. cerevisiae deletion strains, locus YDR162C, strain NBP2, active compounds read low",0.95
same,normalized growth,"S. cerevisiae deletion strains, locus YDR318W, strain mcm21, active compounds read low",0.935
same,normalized growth,"S. cerevisiae deletion strains, locus YDR388W, active compounds read low",0.985
same,normalized growth,"S. cerevisiae deletion strains, locus YDR502C, strain sam2, active compounds read low",0.944
same,normalized growth,"S. cerevisiae deletion strains, locus YEL061C, strain CIN8, active compounds read low",0.977
same,normalized growth,"S. cerevisiae deletion strains, locus YER110C, active compounds read low",0.977
same,normalized growth,"S. cerevisiae deletion strains, locus YER155C, strain BEM2, active compounds read low",1.01
same,normalized growth,"S. cerevisiae deletion strains, locus YER167W, strain BCK2, active compounds read low",0.996
same,normalized growth,"S. cerevisiae deletion strains, locus YGL078C, strain dbp3, active compounds read low",0.983
same,normalized growth,"S. cerevisiae deletion strains, locus YGL086W, strain mad1, active compounds read low",0.99
same,normalized growth,"S. cerevisiae deletion strains, locus YGL248W, strain PDE1, active compounds read low",0.942
same,normalized growth,"S. cerevisiae deletion strains, locus YGR078C, strain PAC10, active compounds read low",0.938
same,normalized growth,"S. cerevisiae deletion strains, locus YGR135W, strain pre9, active compounds read low",0.915
same,normalized growth,"S. cerevisiae deletion strains, locus YGR252W, strain gcn5, active compounds read low",0.776
same,normalized growth,"S. cerevisiae deletion strains, locus YHR030C, strain SLT2, active compounds read low",0.991
same,normalized growth,"S. cerevisiae deletion strains, locus YHR079C, strain IRE1 (second series), active compounds read low",0.979
same,normalized growth,"S. cerevisiae deletion strains, locus YHR094C, strain hxt1, active compounds read low",0.996
same,normalized growth,"S. cerevisiae deletion strains, locus YHR129C, strain ARP1, active compounds read low",0.967
same,normalized growth,"S. cerevisiae deletion strains, locus YHR200W, strain rpn10, active compounds read low",0.98
same,normalized growth,"S. cerevisiae deletion strains, locus YIL066C, strain RNR3, active compounds read low",0.961
same,normalized growth,"S. cerevisiae deletion strains, locus YIL073C, strain SPO22, active compounds read low",0.931
same,normalized growth,"S. cerevisiae deletion strains, locus YIL125W, strain kgd1, active compounds read low",1.01
same,normalized growth,"S. cerevisiae deletion strains, locus YIR030C, strain dcg1, active compounds read low",0.969
same,normalized growth,"S. cerevisiae deletion strains, locus YJL095W, strain BCK1, active compounds read low",0.773 (active)
same,normalized growth,"S. cerevisiae deletion strains, locus YJL134W, strain LCB3, active compounds read low",0.988
same,normalized growth,"S. cerevisiae deletion strains, locus YJL168C, strain set2, active compounds read low",0.971
same,normalized growth,"S. cerevisiae deletion strains, locus YJL187C, strain SWE1 (second series), active compounds read low",0.954
same,normalized growth,"S. cerevisiae deletion strains, locus YJR043C, strain POL32, active compounds read low",0.999
same,normalized growth,"S. cerevisiae deletion strains, locus YJR075W, strain HOC1, active compounds read low",0.987
same,normalized growth,"S. cerevisiae deletion strains, locus YKL009W, strain mrt4, active compounds read low",0.968
same,normalized growth,"S. cerevisiae deletion strains, locus YKL068W, active compounds read low",0.993
same,normalized growth,"S. cerevisiae deletion strains, locus YKL085W, strain MDH1 (second series), active compounds read low",0.982
same,normalized growth,"S. cerevisiae deletion strains, locus YKL085W, strain MDH1, active compounds read low",0.982
same,normalized growth,"S. cerevisiae deletion strains, locus YKL190W, strain CNB1, active compounds read low",0.972
same,normalized growth,"S. cerevisiae deletion strains, locus YKR001C, strain vps1, active compounds read low",0.916
same,normalized growth,"S. cerevisiae deletion strains, locus YLR039C, strain RIC1, active compounds read low",0.872
same,normalized growth,"S. cerevisiae deletion strains, locus YLR058C, strain SHM2, active compounds read low",0.96
same,normalized growth,"S. cerevisiae deletion strains, locus YLR102C, strain apc9, active compounds read low",0.988
same,normalized growth,"S. cerevisiae deletion strains, locus YLR262C, strain YPT6, active compounds read low",0.815
same,normalized growth,"S. cerevisiae deletion strains, locus YLR268W, strain sec22, active compounds read low",0.98
same,normalized growth,"S. cerevisiae deletion strains, locus YLR330W, strain CHS5, active compounds read low",0.976
same,normalized growth,"S. cerevisiae deletion strains, locus YLR342W, strain FKS1 (second series), active compounds read low",0.894
same,normalized growth,"S. cerevisiae deletion strains, locus YLR371W, strain rom2, active compounds read low",0.979
same,normalized growth,"S. cerevisiae deletion strains, locus YLR418C, strain cdc73, active compounds read low",0.77 (active)
same,normalized growth,"S. cerevisiae deletion strains, locus YML016C, strain PPZ1, active compounds read low",0.983
same,normalized growth,"S. cerevisiae deletion strains, locus YML032C, strain rad52, active compounds read low",0.951
same,normalized growth,"S. cerevisiae deletion strains, locus YML124C, strain tub3, active compounds read low",0.983
same,normalized growth,"S. cerevisiae deletion strains, locus YMR078C, strain ctf18, active compounds read low",0.969
same,normalized growth,"S. cerevisiae deletion strains, locus YMR223W, strain ubp8, active compounds read low",0.916
same,normalized growth,"S. cerevisiae deletion strains, locus YMR263W, strain SAP30, active compounds read low",0.958
same,normalized growth,"S. cerevisiae deletion strains, locus YMR307W, strain GAS1, active compounds read low",0.72
same,normalized growth,"S. cerevisiae deletion strains, locus YNL067W, strain RPL9B, active compounds read low",0.982
same,normalized growth,"S. cerevisiae deletion strains, locus YNL153C, strain GIM3, active compounds read low",0.974
same,normalized growth,"S. cerevisiae deletion strains, locus YNL233W, strain BNI4, active compounds read low",0.922
same,normalized growth,"S. cerevisiae deletion strains, locus YNL250W, strain rad50, active compounds read low",0.999
same,normalized growth,"S. cerevisiae deletion strains, locus YNL271C, strain bni1, active compounds read low",0.969
same,normalized growth,"S. cerevisiae deletion strains, locus YNL298W, strain CLA4, active compounds read low",0.965
same,normalized growth,"S. cerevisiae deletion strains, locus YNL307C, strain MCK1, active compounds read low",0.88 (active)
same,normalized growth,"S. cerevisiae deletion strains, locus YNL322C, strain KRE1, active compounds read low",0.978
same,normalized growth,"S. cerevisiae deletion strains, locus YNR052C, strain pop2, active compounds read low",0.958
same,normalized growth,"S. cerevisiae deletion strains, locus YOL006C, strain TOP1, active compounds read low",0.762
same,normalized growth,"S. cerevisiae deletion strains, locus YOL012C, strain htz1",1.44
same,normalized growth,"S. cerevisiae deletion strains, locus YOL147C, strain pex11, active compounds read low",0.975
same,normalized growth,"S. cerevisiae deletion strains, locus YOR061W, strain CKA2, active compounds read low",0.972
same,normalized growth,"S. cerevisiae deletion strains, locus YOR069W, strain VPS5, active compounds read low",0.982
same,normalized growth,"S. cerevisiae deletion strains, locus YOR136W, strain idh2, active compounds read low",1
same,normalized growth,"S. cerevisiae deletion strains, locus YOR144C, strain elg1, active compounds read low",0.996
same,normalized growth,"S. cerevisiae deletion strains, locus YOR184W, strain ser1, active compounds read low",0.837 (active)
same,normalized growth,"S. cerevisiae deletion strains, locus YOR316C, strain cot1, active compounds read low",0.992
same,normalized growth,"S. cerevisiae deletion strains, locus YPL241C, strain CIN2, active compounds read low",0.974
same,normalized growth,"S. cerevisiae deletion strains, locus YPR119W, strain clb2, active compounds read low",0.982
same,normalized growth,"S. cerevisiae deletion strains, locus YPR141C, strain kar3, active compounds read low",0.987
same,normalized growth,"S. cerevisiae deletion strains, locus YPR163C, strain tif3, active compounds read low",0.964
same,normalized growth,"S. cerevisiae deletion strains, locus YPR167C, strain met16, active compounds read low",0.969
same,normalized growth,"S. cerevisiae deletion strains, strain wtn01, active compounds read low",1
same,normalized growth,"S. cerevisiae strains, strain wild type, active compounds read low",0.975
